# Assay outcomes (PubChem)
# Compounds with a hit are over-represented: about 0.97% of the library has one in this group of screens.
# Epigenetic derep: regulators of epigenetic silencing causing reporter derepression in mouse cells; murine LDR cells, GFP reporter derepression, 30 h; Potency, µM (series often up to 53.9 µM), for inactives: at the top dose GFP activation, actives largely listed as activators; 0.2% of 280,000 active; AID 1865; also: potency is read from the fitted curve at half-maximal effect; % of control where 0% means no effect; nearly all actives have a fitted effect of over 60% in size
#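 Readout is the number of GFP-expressing murine LDR cells, counted by cytometry following washing. Cells were treated with compound for 30 h at 37 C; the stably integrated CMV-GFP locus is normally silent.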
# MBNL1 CUG block: MBNL1-poly(CUG) RNA binding inhibition | Q9NR56 | TR-FRET MBNL1-His/biotin-(CUG)12 binding, 665/545 ratio | Potency, µM (doses to about 57.5 µM), without a hit: at the top dose activity change, negative = inhibition, hits mostly inhibitors | 0.036% of 280,000 active; active = well fitted inhibition curve with a large enough effect in the signal ratio, with a control signal flat, not every such curve was filed as active; inconclusive = small, poorly fitted or top-dose-only effect, or effect the other way, or a change in a side signal; inactive = no such curve, though single readings can be large or run the other way; the % refers to the signal ratio; also: potency is read from the fitted curve at half-maximal effect; % is scaled to controls: 0 for no effect and ±100 for the full control effect
# Target sequence (Q9NR56 whole entry, looked up): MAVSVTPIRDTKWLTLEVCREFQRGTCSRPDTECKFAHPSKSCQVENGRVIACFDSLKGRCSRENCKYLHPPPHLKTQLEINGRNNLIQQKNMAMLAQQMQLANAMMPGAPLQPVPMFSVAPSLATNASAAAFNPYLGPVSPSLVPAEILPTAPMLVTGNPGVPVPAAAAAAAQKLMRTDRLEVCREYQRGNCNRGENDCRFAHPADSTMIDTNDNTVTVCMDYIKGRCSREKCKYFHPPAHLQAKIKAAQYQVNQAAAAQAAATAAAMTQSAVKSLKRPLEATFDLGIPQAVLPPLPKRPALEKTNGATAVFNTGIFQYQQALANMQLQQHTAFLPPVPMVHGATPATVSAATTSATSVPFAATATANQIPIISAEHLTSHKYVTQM
#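 TR-FRET between His-tagged MBNL1 and biotin-(CUG)12 RNA, detected with Tb anti-His antibody (0.055 ng/ul) and streptavidin-XL665 (5 nM), 60 min at room temperature. Compounds titrated 92 nM to 58 uM; 665/545 nm ratio normalized to buffer and complex controls.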
# Mm-Cpn inhibitor: inhibitors of Methanococcus maripaludis chaperonin TRiC (MmCpn); purified Mm-Cpn ATPase, ADP Transcreener TR-FRET; 0.031% of 330,000 active; AID 504842; Potency, µM (top dose mostly 76.9 µM), for inactives: at the highest dose activity, negative = inhibition, usual class: inhibitors; also: potency is read from the fitted curve at half-maximal effect; % is scaled to controls: 0 for no effect and ±100 for the full control effect; nearly all actives have a fitted effect of over 80% in size
#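 25 nM Mm-CPN + cpd, 10 min 37°C; + 10 uM ATP, 30 min 37°C; buffer 30 mM Tris pH 7.4, 100 mM KCl, 5 mM MgCl2, 1 mM DTT; Transcreener ADP HTRF detection 30 min RT.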
# CCT modulator: changes cytosolic chaperonin activity; purified chaperonin ATPase assay, HTRF ADP detection, 30 min; activity change, % (concentration not given with the values), hits read low; 0.3% of 360,000 active; AID 651819; in the data active = activity change below about -30%; also: % is scaled to controls: 0 for no effect and ±100 for the full control effect
#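 TRiC at 40 or 20 nM final (batch-dependent) in 30 mM Tris pH 7.4, 100 mM KCl, 5 mM MgCl2, 1 mM DTT, with compound at single 76 uM and 10 uM ATP, 30 min at 37 deg C. ADP detected by HTRF Transcreener, 665/615 ratio.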
# pAkt inh: inhibitors of Akt phosphorylation | 0.32% of 360,000 active | AID 651550 | activity change, % for hits at 50 µM | Neuro2A IGF-stimulated pAkt S473 HTRF, 20 min; active compounds read low; in the data active = activity change below about -80%; inconclusive = mostly about -51% to -80%; also: % is scaled to controls: 0 for no effect and ±100 for the full control effect
#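 Neuro2A cells in DMEM with 0.5% FBS, overnight at 37 deg C, given compound at single 50 µM final, then IGF (6 nM final) for 20 min at 37 deg C. Lysed; phospho-Akt Ser473 by HTRF after 24 h, 665/615 ratio.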
# uPA generation: inhibitors of cell surface uPA generation. AID 540303. Potency, µM (top dose mostly 38.3 µM), inactives show at the highest dose activity change, negative = inhibition, hits mostly inhibitors. cell surface uPA generation assay, qHTS. 0.31% of 330,000 active; active = well fitted inhibition curve with a large enough effect; inconclusive = small, poorly fitted or top-dose-only effect; inactive = no such curve, though single readings can be large or run the other way; tested in mouse RAW 264.7 cells; also: potency is read from the fitted curve at half-maximal effect; % is scaled to controls: 0 for no effect and ±100 for the full control effect; nearly all actives have a fitted effect of over 55% in size
# * = called active by the depositor; i = inactive; ? = inconclusive; . = no result given; [ ] = remark or other dose. Unless noted, calls follow the shape of the dose curve; as a rule, active = well fitted curve in the direction sought with a large enough effect; inconclusive = small, poorly fitted or top-dose-only effect, or another doubt; inactive = no such curve, though single readings can be large; an effect the other way counts as inactive or inconclusive.
SMILES,Epigenetic derep,MBNL1 CUG block,Mm-Cpn inhibitor,CCT modulator,pAkt inh,uPA generation
CCOc1ccc(NC(=O)CC2SC(=O)N(c3ccccc3)C2=O)cc1 (stereo not given),1%,28%,1%,0,i,.
Cc1cccc(NC(=O)Cn2c(=O)oc3cc(S(=O)(=O)N4CCCCCC4)ccc32)c1,2%,.,.,.,.,.
Cc1csc2nc(O)c(C(=O)NC3CCCCCC3)c(=O)n12,.,.,-3%,-35*,i,0%
CCN1C(=O)c2ccc(C(=O)Nc3ncc(C)s3)cc2C1=O,0%,?,2%,-16,i,-2%
CC(C)(C)c1ccc(OCCC(=O)Nc2cccc(S(=O)(=O)NC3=NCCCCC3)c2)cc1,.,.,-1%,1,i,-6%
CN(C)CCCCOc1ccc(Br)cc1Cl,-1%[10.1 µM],-1%,-6%,-59*,i,0%
CCN(CC)c1ccc2cc(/C(N)=N/NC(=O)c3cccs3)c(=O)oc2c1,6.3µM*,16%,-1%,.,.,.
Cc1ccc(N(CC(=O)Nc2c(C)n(C)n(-c3ccccc3)c2=O)S(C)(=O)=O)cc1C,2%,-10%,-1%,0,-109%*,2%
O=C1Nc2ccc(Br)cc2C12NNc1ccccc1O2 (stereo not given),18µM*,3%,1%,-2,i,?
c1ccc(OCCNc2ccn3nc(-c4ccco4)cc3n2)cc1,.,.,.,1,i,.
COC(=O)c1ccccc1NC(=O)c1noc2c1CC(C(C)(C)C)CC2 (stereo not given),0%,5%,1%,-81*,i,.
Cc1ccc(C(=O)Oc2ccccc2N2CCOCC2)cc1,0%,-6%,2%,1,i,0%
CCN(CC)c1ccc2cc(-c3nc(-c4ccccc4F)no3)c(=O)oc2c1,13µM*,.,.,.,.,.
CCc1ccc(NC(=O)C2CCCN(S(=O)(=O)c3ccc4[nH]c(=O)ccc4c3)C2)cc1 (stereo not given),3%,37%,-4%,-71*,i,5%
Cc1cccc(C)c1NS(=O)(=O)c1c(C)[nH]c(=O)[nH]c1=O,-1%,-6%,-1%,-37*,i,1%
Cc1ccc(C(C)C)c(OCC(=O)Nc2cccc(S(=O)(=O)NC3=NCCCCC3)c2)c1,.,-10%,0%,-36*,i,13%
O=C(NCC(F)(F)F)c1ccc(S(=O)(=O)Nc2ccccc2N2CCCC2)cc1,.,.,0%,-2,i,1%
Cc1cccc(NC(=O)c2nc[nH]c2C(=O)NC[C@H](C)O)c1,.,.,.,-1,i,.
Cn1c(=O)c(NC2CCCCC2)c2c3c(cccc31)C(=O)c1ccccc1-2,0.13µM*,7%,-3%,-2,i,8%
Cn1cccc1/C=C1\SC(=Nc2ccccc2)NC1=O,3%,.,-6%,1,i,1.4µM*
Cc1cc2ccccc2n1CCNC(=O)COc1ccccc1,0%,3%,-22%,-32*,i,11%
COCCOC(=O)c1[nH]c2c(c1C)C(=O)C(C(=O)OC)C(C)C2 (stereo not given),3%,-18%,1%,-1,i,?
Cc1ccc(/C=C2/NC(=O)N(c3ccccc3)C2=O)o1,17%,?,0%,0,i,-9%
O=C(C1=C(O)C(=O)N(CCc2ccccc2)C1c1cccnc1)c1ccco1 (stereo not given),-3%,?,-6%,-4,i,-2%
O=C(CCNC(=O)c1ccccc1)N=Nc1c(O)[nH]c2ccccc12,-1%,?,2%,.,.,.
SMILES,Epigenetic derep,MBNL1 CUG block,Mm-Cpn inhibitor,CCT modulator,pAkt inh,uPA generation
Cc1ccc(C(=O)OCC(=O)NC2CCCCC2)o1,.,-6%,2%,-2,i,-1%
CCN1CCN(Cc2nc3cc(NC(=O)c4ccccc4[N+](=O)[O-])ccc3n2CC)CC1,-2%,.,.,.,.,.
O=S(=O)(Nc1nc(-c2ccccc2)cs1)c1cc(Cl)ccc1Cl,.,1%,0%,-3,i,2%
N#Cc1sc2nc(-c3cccs3)cc(-c3ccc(Cl)cc3)c2c1N,14µM*,11%,0%,-4,i,.
CCN1C(=O)/C(=C\N(C)C)S/C1=N\S(=O)(=O)c1ccc(C)cc1,0%,3%,1%,-45*,i,6%
CC1CCCN(CCCNC(=O)c2ccc3c(c2)N(Cc2cccc(Cl)c2)C(=O)c2ccccc2S3(=O)=O)C1 (stereo not given),4%,.,.,.,.,.
Cn1c(SCC(=O)Nc2nc3ccccc3s2)nnc1-c1ccccc1,-1%,-4%,?,-1,i,-2%
O=C(CCCN1C(=O)C(c2ccccc2)Oc2cccnc21)Nc1ccccc1Cl (stereo not given),.,-1%,0%,-2,i,4%
CC(C)Cc1nnc(NC(=O)CCC(=O)N2CCN(c3ccc(Cl)cc3)CC2)s1,.,3%,0%,-4,i,0%
Cc1ccc(-n2nc3c(=O)n(CC(=O)NCCC4=CCCCC4)nc(C)c3c2C)cc1,.,-4%,1%,-78*,.,1%
O=C(NCC(c1ccco1)N1CCc2ccccc21)c1ccccc1F (stereo not given),.,.,-5%,-6,i,-2%
CN1CCCN(C2C3CC4CC(C3)CC2C4)CC1 (stereo not given),-1%,6%,-1%,1,-121%*,4%
COc1ccccc1OCC(=O)N/N=C1\CCc2ccccc21,-1%,3%,2%,-34*,i,6%
COc1ccc2c(c1)CCc1c(C(=O)N3CCCCCC3)noc1-2,-1%,-9%,-1%,-2,i,-8%
COc1cc(-c2noc(C)c2C#CCO)cc(OC)c1OC,.,-5%,1%,-3,i,0%
CCc1cccc(C)c1NC(=O)c1nc2ccccc2nc1N1CCCCC1,2%,.,.,.,.,.
NC(=O)C1CCN(c2nc(-c3cccc(Br)c3)cs2)CC1,.,.,-1%,.,.,.
O=C(O)COc1ccc2nsnc2c1Cl,0%,?,6.3µM*,-1,i,2%
O=C(c1ccc2ncsc2c1)N1CCCCC1,.,-19%,2%,-36*,i,-1%
CC(=O)Nc1sc2c(c1C#N)CCCC2,-1%,-9%,.,-3,i,-6%
CCCc1nnc(SCC(=O)O)n1/N=C/c1ccc2c(c1)OCO2,8%,4%,1%,-63*,i,2%
COc1cc(C(=O)N2CCC(N3CCCCCC3)CC2)cc(OC)c1OC,.,.,.,2,-122%*,4%
O=C(COc1ccc(Cl)cc1)NNC(=S)NCc1ccccc1,.,2%,4%,-1,i,-2%
